Bioassay records as filed in PubChem.
Rows were chosen to be rich in hits. Some 21% of all compounds tested hit in one or more screens of this group.
SARS PLP yeast – SARS-CoV PLP inhibition in yeast. S. cerevisiae expressing SARS-CoV PLpro, growth rescue. Potency, µM (top dose mostly 32.9 µM), actives largely listed as activators. actives 0.19% (n = 330,000). AID 485353; calls by dose curve; further: nearly all actives have a fitted effect of over 55% in size
Pf growth 48h – inhibits P. falciparum growth in the first generation, 48 h. AID 504832. P. falciparum luciferase growth in erythrocytes, 48 h. Potency, µM (doses to about 28.7 µM), actives largely listed as inhibitors. actives 5.9% (n = 310,000)
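First compound was added to culture medium, then infected red cells at 0.1% parasitemia and 2% hematocrit (final). After incubation at 37 C under 5% CO2, luciferase detection reagent was dispensed and light output recorded.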
Pf growth 96h – P. falciparum growth inhibition at 96 hours; P. falciparum luciferase reporter growth, 96 h; Potency, µM (doses to about 28.7 µM), most hits filed as inhibitors; actives 6.9% (n = 320,000); AID 504834
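P. falciparum expressing integrated firefly luciferase grown in erythrocytes (2% hematocrit, 0.05% parasitemia final) with compounds for 96 hours at 37 C, 5% CO2. Growth inhibition read as loss of luminescence after adding luciferase detection reagent.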
Cycloheximide cs – counter-screen hit for Shiga toxin inhibitors, cycloheximide. max response, %. AID 2314. cell reporter, cycloheximide protein synthesis inhibition counterscreen. actives 12% (n = 300,000); in the data active means max response mostly above about 13%, no sharp cut-off; inactive means mostly below about 14%; further: read at 38.3 µM for the half of the compounds with a filed dose
NS1 function inh – blocks influenza NS1 protein function. Potency, µM (titrated, usually from 46.1 µM). actives 0.4% (n = 270,000). AID 2326; calls by dose curve; further: actives are rising curves; nearly all actives have a fitted effect of over 50% in size
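Recovery from NS1-induced slow growth read by OD600 in budding yeast switched to galactose assay medium (pH 6.0, -URA) at 1:100 dilution. Compound 23 nl per well; the matching strain lacking NS1 serves as control.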
Shiga inhibitor – inhibitors of Shiga toxin in Vero cells | actives 9.2% (n = 290,000) | Vero cells, Shiga toxin protein synthesis inhibition reporter | AID 2315 | inhibition, % at 38.7 µM; in the data active means inhibition mostly above about 28%, no sharp cut-off; inactive means mostly below about 43%
A number is an active result. Unless noted, the call rests on the fitted dose curve; in most records, active means well fitted inhibition curve with a large enough effect; inconclusive means small, poorly fitted or top-dose-only effect, or another doubt; inactive means no such curve, though single readings can be large or run the other way.

`O=C1CCNc2c(Cl)cc(Cl)cc21` gave SARS PLP yeast inactive, Pf growth 48h inactive, Pf growth 96h inactive, Cycloheximide cs inactive, NS1 function inh inactive and Shiga inhibitor inactive.
For O=C(NCC1CCCO1)C1CCN(S(=O)(=O)c2cccc3cccnc23)CC1 (stereo not given) the results were SARS PLP yeast inactive, Pf growth 48h inactive, Pf growth 96h inconclusive, Cycloheximide cs inactive, NS1 function inh inactive and Shiga inhibitor inactive.
Screening O=C(COC(=O)c1cccc(S(=O)(=O)NCc2ccccc2)c1)c1ccccc1 returned SARS PLP yeast inactive, Pf growth 48h inactive, Pf growth 96h inactive, Cycloheximide cs 19, NS1 function inh inactive and Shiga inhibitor 57.
`CCCNC(=O)Nc1nc2ccccc2s1` gave SARS PLP yeast inactive, Pf growth 48h inactive, Pf growth 96h inactive, Cycloheximide cs 51, NS1 function inh inactive and Shiga inhibitor 87.
Screening Cc1ccc(-c2nnc(-c3ccccc3)o2)cc1 returned SARS PLP yeast inactive, Pf growth 48h inactive, Pf growth 96h inconclusive, Cycloheximide cs 49, NS1 function inh inactive and Shiga inhibitor 49.
Screening Cc1ccc2[nH]c(=O)c(CN(CCc3ccccc3)Cc3nnnn3CC3CCCO3)cc2c1 (stereo not given) returned SARS PLP yeast inactive, Pf growth 48h inconclusive, Pf growth 96h inconclusive, Cycloheximide cs inactive, NS1 function inh inactive and Shiga inhibitor inactive.
Screening CN(C(=O)COC(=O)c1cccc(F)c1)c1ccccc1 returned SARS PLP yeast inactive, Pf growth 48h inactive, Pf growth 96h inactive, Cycloheximide cs 13, NS1 function inh inactive and Shiga inhibitor inactive.
`CC(C)n1cc(CN2CCC(Oc3ccc(C(=O)N4CCCC4)cc3)CC2)cn1` gave SARS PLP yeast inactive, Pf growth 48h inactive, Pf growth 96h inactive, Cycloheximide cs inactive, NS1 function inh inactive and Shiga inhibitor inactive.
For Fc1ccc(N/N=C/C=C/c2ccccc2)c(F)c1 the results were SARS PLP yeast inactive, Pf growth 48h inactive, Pf growth 96h inconclusive, Cycloheximide cs 32.3, NS1 function inh inactive and Shiga inhibitor 34.3.
`CC(CCc1ccccc1)NC(=O)CCNC(=O)Cn1ccc2ccccc2c1=O` (stereo not given) gave SARS PLP yeast inactive, Pf growth 48h inactive, Pf growth 96h inactive, Cycloheximide cs inactive, NS1 function inh inactive and Shiga inhibitor inactive.
Screening Oc1ccc(Br)cc1C1C=C(c2ccc3c(c2)OCO3)NC(c2ccc(F)c(Br)c2)N1 (stereo not given) returned Cycloheximide cs 54.5 and Shiga inhibitor 93.2.
Screening Cc1ccc(N(C(=O)Cc2cccs2)C(C(=O)NC2CCCCC2)c2ccccn2)cc1C (stereo not given) returned SARS PLP yeast inactive, Pf growth 48h inactive, Pf growth 96h 4.15µM, Cycloheximide cs inactive, NS1 function inh inactive and Shiga inhibitor 32.4.
`Cc1cccc(NC(=O)c2cc(-c3cc(C)ccc3O)n[nH]2)c1` gave SARS PLP yeast inactive, Pf growth 48h inconclusive, Pf growth 96h inconclusive, Cycloheximide cs 39.6, NS1 function inh inactive and Shiga inhibitor 108.4.
COc1cc2cc(C(=O)O)[nH]c2c(OC)c1OC was read as SARS PLP yeast inactive, Pf growth 96h inactive, Cycloheximide cs inactive, NS1 function inh inactive and Shiga inhibitor inactive.
For CC(=O)c1ccc(N2CCN(C(=O)CCC(=O)c3cccs3)CC2)cc1 the results were SARS PLP yeast inactive, Pf growth 48h inactive, Pf growth 96h inconclusive, Cycloheximide cs inactive and Shiga inhibitor inactive.
Screening Cc1nc2ccc(C(=O)N/N=C/c3ccccc3O)cc2[nH]1 returned SARS PLP yeast inactive, Pf growth 48h inconclusive, Pf growth 96h inconclusive, Cycloheximide cs 43.9, NS1 function inh inactive and Shiga inhibitor 84.2.
Screening Fc1cccc(F)c1C(Nc1nncs1)Nc1nncs1 returned NS1 function inh inactive.
Cc1ccc(NC(=O)C2CCCN2c2nn3c(=O)cc(C)nc3s2)cc1 (stereo not given) was read as SARS PLP yeast inactive, Pf growth 48h inactive, Pf growth 96h 12µM, Cycloheximide cs inactive, NS1 function inh inactive and Shiga inhibitor inactive.
Screening O=C(NCc1ccc2c(c1)OCO2)c1nc(S(=O)(=O)Cc2ccccc2F)ncc1Cl returned SARS PLP yeast inactive, Pf growth 48h inactive, Pf growth 96h inactive, Cycloheximide cs 26, NS1 function inh inactive and Shiga inhibitor inactive.
